Results on 17 molecules are retold here after PubChem BioAssay (NCATS).

Inconclusive results are not listed. The source made the active and inactive calls. The call rests on the fitted dose curve; in most records, active means well fitted curve in the direction sought with a large enough effect; inconclusive means small, poorly fitted or top-dose-only effect, or another doubt; inactive means no such curve, though single readings can be large; an effect the other way counts as inactive or inconclusive.

A short description of experiment [1]: Quantitative High-Throughput drug screen in 47 multiple myeloma cell lines against the NCATS MIPE library collection: KMS12PE_JCRB cell viability assay (AID 1918972). Further: nearly all actives have a fitted effect of over 30% in size. On viability: series mostly up to about 46 µM. In outline: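 Myeloma cells (500 per well) were exposed to MIPE 4.0 compounds by pin transfer and incubated 48 hours at 37C, 5% CO2. Viability was read as ATP by CellTiter-Glo luminescence, normalised to DMSO (100%) and media-only (0%) wells.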

Experiment [2] is described as follows: Quantitative High-Throughput drug screen in 47 multiple myeloma cell lines against the NCATS MIPE library collection: KMS20_JCRB cell viability assay (AID 1918973). Further: nearly all actives have a fitted effect of over 45% in size. In outline: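 Relative luminescence from CellTiter-Glo served as the viability signal, referenced to DMSO-treated (100%) and cell-free medium (0%) controls. Treatment lasted 48 hours at 37C with 500 cells per well.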

The nature of experiment [3]: Quantitative High-Throughput drug screen in 47 multiple myeloma cell lines against the NCATS MIPE library collection: KMS26_JCRB cell viability assay (AID 1918975). Further: nearly all actives have a fitted effect of over 45% in size. In outline:
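Approved and investigational drugs from MIPE 4.0 were added by pin tool to 500 cells per well. After 48 hours at 37C, ATP-based CellTiter-Glo luminescence indicated remaining viability.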

Experiment [4] in a line: Quantitative High-Throughput drug screen in 47 multiple myeloma cell lines against the NCATS MIPE library collection: MOLP8_DSMZ cell viability assay (AID 1918977). Further: nearly all actives have a fitted effect of over 45% in size. In outline:
(§1)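 Myeloma cells (500/well) treated with MIPE 4.0 compounds for 48 h at 37 °C, 5% CO2. Viability read as ATP via CellTiter-Glo luminescence after 5 min at RT; DMSO-only wells = 100%, media-only = 0% viability.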

The nature of experiment [5]: Quantitative High-Throughput drug screen in 47 multiple myeloma cell lines against the NCATS MIPE library collection: MM1S_ATCC cell viability assay (AID 1918980). Further: nearly all actives have a fitted effect of over 45% in size. In outline: as §1
A short description of experiment [6]: Quantitative High-Throughput drug screen in 47 multiple myeloma cell lines against the NCATS MIPE library collection: MM1R_ATCC cell viability assay (AID 1918981). Further: nearly all actives have a fitted effect of over 35% in size. In outline: as §1
Experiment [7] is described as follows: Quantitative High-Throughput drug screen in 47 multiple myeloma cell lines against the NCATS MIPE library collection: MMM1_PLB cell viability assay (AID 1918976). Further: nearly all actives have a fitted effect of over 35% in size. In outline: as §1
The nature of experiment [8]: Quantitative High-Throughput drug screen in 47 multiple myeloma cell lines against the NCATS MIPE library collection: NCIH929_DSMZ cell viability assay (AID 1918978). Further: nearly all actives have a fitted effect of over 35% in size. In outline: as §1
A short description of experiment [9]: Quantitative High-Throughput drug screen in 47 multiple myeloma cell lines against the NCATS MIPE library collection: OCIMY1_PLB cell viability assay (AID 1918979). Further: nearly all actives have a fitted effect of over 35% in size. On viability: series mostly up to about 46 µM. In outline: as §1
Potency means the concentration at half of the fitted maximal effect.

Turning to `CC(C)CN(C[C@H](O)[C@H](Cc1ccccc1)NC(=O)O[C@H]1CCOC1)S(=O)(=O)c1ccc(N)cc1`, the Potency entry in experiment [1] and in experiment [4] was “inactive” in each case. Also, the Potency was 16.6 µM (active) in experiment [2], 8.33 µM (active) in experiment [3], 16.6 µM (active) in [5] and 16.6 µM (active) in [6].

Consider `CN1[C@H]2CC[C@H]1CC(OC(=O)c1c[nH]c3ccccc13)C2` (some centres not stated), for which the Potency result in experiment [1], in [9] and in [6] was “inactive” in each case. For the same molecule, the Potency was 14.8 µM (active) in experiment [2]; 1.32 µM (active) in [7]; 2.35 µM (active) in [4]; 18.7 µM (active) in experiment [8]; 20.9 µM (active) in [5].

As to `O=C(Nc1ccc(OC(F)(F)F)cc1)c1sccc1NCc1ccnc2ccccc12`, the Potency in experiment [1] is 18.7 µM (active); in experiment [2], 3.72 µM (active); in [3], 18.7 µM (active); in experiment [7], 16.6 µM (active); in experiment [8], 20.9 µM (active); in experiment [5], 20.9 µM (active). For the same molecule, the Potency in experiment [6] was 20.9 µM (active).

With `COc1cc2ncnc(Nc3cc(Br)c(O)c(Br)c3)c2cc1OC`, the Potency in experiment [1] is 6.62 µM (active); in [2], 0.0023 µM (active); in [5] it was 0.0026 µM (active); in experiment [6] it was 0.0418 µM (active). Moreover, the Potency result in [3], in experiment [4] and in experiment [8] was “inactive” throughout.

Regarding `O=S(=O)(NCCNCC=Cc1ccc(Br)cc1)c1cccc2cnccc12`, the Potency in experiment [1] was 16.6 µM (active); in [2], 11.8 µM (active); in experiment [3], 13.2 µM (active); in [7] it was 20.9 µM (active); in experiment [8], 14.8 µM (active); in experiment [5], 3.72 µM (active). The Potency in experiment [6] was 20.9 µM (active).

Take `CC(=O)N1CCN(c2ccc(OCc3nn(C)c(C)c3-c3cccc4c(CCCOc5cc(C)c(Cl)c(C)c5)c(C(=O)O)n(Cc5cccnc5)c34)cc2)CC1`: the Potency in experiment [1] is 18.7 µM (active); in experiment [2], 2.96 µM (active); in [3] it was 18.7 µM (active); in experiment [5], 14.8 µM (active); in experiment [6], 20.9 µM (active). Further, the Potency entry in [9] is “inactive”.

Regarding `CCOC(=O)[C@H](CCc1ccccc1)N[C@@H](C)C(=O)N1CCCC1C(=O)O` (some centres not stated), the Potency result in [1], in experiment [2], in experiment [3], in [4], in experiment [8] and in experiment [9] was “inactive” throughout. The Potency in experiment [5] was 10.5 µM (active).

Consider `CN(C)CCN(C)C(=O)c1ccc(NC(=O)Nc2ccc(-c3nc(N4CCOCC4)c4ccn(CC(F)(F)F)c4n3)cc2)cc1`, for which the Potency in experiment [1] is 0.132 µM (active); in [2], 0.0418 µM (active); in experiment [3], 0.0526 µM (active); in [7], 0.0296 µM (active); in [8], 0.0083 µM (active); in [9], 7.43 µM (active). The Potency in experiment [5] was 0.0526 µM (active); in experiment [6], 0.105 µM (active).

For the molecule `Cc1nn(Cc2ccccc2Cl)c(C)c1CN(C)CC(O)COc1ccc(Cl)cc1` (configuration not stated), the Potency in experiment [1] was 5.9 µM (active); in [2] it was 11.8 µM (active); in experiment [3] it was 20.9 µM (active); in [7], 18.7 µM (active); in [8] it was 23.5 µM (active); in [9], 18.7 µM (active). Also, the Potency in experiment [6] is 20.9 µM (active).

As to `O=C(NC[C@H](O)CO)c1ccncc1Nc1ccc(I)cc1F`, the Potency in experiment [1] is 14.8 µM (active); in [2] it was 0.0526 µM (active); in [8] it was 8.33 µM (active); in [9], 0.0935 µM (active); in [5] it was 18.7 µM (active); in [6] it was 13.2 µM (active). In addition, the Potency result in [7] is “inactive”.

For `CCCCC(F)(F)[C@@]1(O)CC[C@H]2[C@H](CC(=O)[C@@H]2CCCCCCC(=O)O)O1`, the Potency result in experiment [1], in experiment [3], in experiment [8], in [9] and in [6] was “inactive” each time. Further, the Potency in experiment [2] is 0.418 µM (active).

For `Cc1cccc(-c2[nH]c(C(C)(C)C)nc2-c2ccc3c(c2)OCO3)n1`, the Potency in experiment [1] was 3.72 µM (active); in experiment [2] it was 2.35 µM (active); in experiment [7], 16.6 µM (active); in experiment [4], 6.62 µM (active); in [8], 6.62 µM (active); in experiment [5], 16.6 µM (active).

As for `CN1CCN2c3ncccc3Cc3ccccc3C2C1` (configuration not stated), the Potency entry in [1], in experiment [2], in experiment [3], in experiment [8], in experiment [9] and in [6] was “inactive” in each case.

On to `Cc1cc(C(C)Nc2ccccc2)c2nc(N3CCOCC3)cc(=O)n2c1` (configuration not stated), for which the Potency in experiment [1] is 16.6 µM (active); in [2], 10.5 µM (active); in [5], 0.332 µM (active). Besides, the Potency entry in experiment [7], in experiment [4] and in experiment [9] was “inactive” throughout.

As for `CC1=C(C(=O)Nc2cc3cn[nH]c3cc2F)C(c2ccc(C(F)(F)F)cc2)CC(=O)N1` (configuration not stated), the Potency result in [1], in experiment [2], in experiment [3], in experiment [4], in experiment [8] and in experiment [9] was “inactive” each time. Further, the Potency result in [6] is “inactive”.

As to `CCC(=C(c1ccc(O)cc1)c1ccc(OCCNC)cc1)c1ccccc1`, the Potency in [1] is 23.5 µM (active); in [2], 5.9 µM (active); in [7] it was 20.9 µM (active); in experiment [4] it was 26.4 µM (active); in [8], 14.8 µM (active); in [9], 23.5 µM (active). Further, the values for the Potency in experiment [5] and in experiment [6] were 20.9 µM (active) and 23.5 µM (active), respectively.

In the case of `CC=C1C2C=C(C)CC1(N)c1ccc(=O)[nH]c1C2` (configuration not stated), the Potency entry in [1], in [2], in [3], in [4], in experiment [8] and in experiment [9] was “inactive” throughout. Besides, the Potency result in [5] and in experiment [6] was “inactive” throughout.
